Test systems include SK-MEL-2 melanoma; SN12C renal; UO-31 renal; TK-10 renal; ACHN renal; CCRF-CEM leukemia; MOLT-4 leukemia; SR leukemia; OVCAR-8 ovarian; OVCAR-5 ovarian; OVCAR-4 ovarian; SK-OV-3 ovarian; IGROV1 ovarian; OVCAR-3 ovarian; HS 578T breast; NCI/ADR-RES ovarian; EKVX NSCLC; CAKI-1 renal; A498 renal; RPMI-8226 leukemia.
Holding throughout (assay): NCI-60 one-dose screen, 48 h (100 = growth as untreated, 0 = no growth, -100 = all killed)
Common to all, as to settings: 10 µM

Molecules are shown by their SMILES. This is part of a sample that, as a whole, favours compounds with a hit. Of some 83,000 tested, about 20% had one in any assay.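 In brief: 96-well plates, 48 h treatment, single concentration, percent growth endpoint.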 Unmarked numbers belong to inactive results. Calls of active or inactive are those of the source. The calls were made as follows: active = growth percent below 10; inactive = the rest.

Our source for the growth values is PubChem BioAssay (NCI).

For `COc1ccc(-c2nn(-c3cccc(Cl)c3)cc2/C=C2\NC(=S)N(c3ccc(Cl)cc3)C2=O)cc1`, the growth with SK-MEL-2 melanoma was -26.3% (active); in the assay on SN12C renal it was 20.4%; in the assay with UO-31 renal, 53.6%; in the assay with TK-10 renal, 27.7%; in the assay with ACHN renal, 51.1%; with CCRF-CEM leukemia, 21.9%. Further, the growth in the assay on MOLT-4 leukemia is -22.9% (active); in the assay on SR leukemia, -69.6% (active); in the assay with OVCAR-8 ovarian it was 21.9%; in the assay on OVCAR-5 ovarian, 53.7%; in the assay with OVCAR-4 ovarian it was -62.1% (active); in the assay on SK-OV-3 ovarian, -47.8% (active). Further, the growth is -16.2% (active) with IGROV1 ovarian, 0.69% (active) in the assay with OVCAR-3 ovarian, 25.8% in the assay on HS 578T breast and 7.34% (active) with NCI/ADR-RES ovarian.

With `C[C@H]1[C@H](OC(=O)CCC(=O)O)O[C@@H]2O[C@]3(C)CC[C@H]4[C@H](C)CC[C@@H]1[C@@]24OO3`, the growth in the assay with EKVX NSCLC was 29.2%; in the assay on SN12C renal, 33.3%; in the assay on UO-31 renal it was 9.64% (active); with TK-10 renal it was 46.8%; in the assay with ACHN renal, 27%; in the assay on CAKI-1 renal, 16.7%. The growth with A498 renal is 80.6%; in the assay on CCRF-CEM leukemia it was 39.7%; in the assay on MOLT-4 leukemia, 14.8%; with SR leukemia, -2.25% (active); in the assay on RPMI-8226 leukemia it was 25.8%; in the assay on OVCAR-8 ovarian, 23.4%. For the same molecule, the growth was 44.3% in the assay with OVCAR-5 ovarian; 37.6% in the assay with OVCAR-4 ovarian; 92.9% with SK-OV-3 ovarian; 54.5% in the assay with IGROV1 ovarian; 30.8% in the assay on OVCAR-3 ovarian; 47.2% in the assay on HS 578T breast. For the same molecule, the growth in the assay with NCI/ADR-RES ovarian is 23.6%.

Regarding `CN(C)CCCN1c2ccccc2CCc2ccc(Cl)cc21`, the growth with EKVX NSCLC is 70.5%; in the assay on SN12C renal, 61.5%; in the assay with UO-31 renal, 47.3%; in the assay on TK-10 renal it was 71.3%; in the assay on ACHN renal, 69.2%; in the assay with CAKI-1 renal, 51.6%. Further, the growth with A498 renal is 39.9%; with CCRF-CEM leukemia, 60.5%; in the assay on MOLT-4 leukemia, 30.8%; in the assay on SR leukemia, 49.2%; in the assay with RPMI-8226 leukemia it was 47.8%; in the assay with OVCAR-8 ovarian, 77.1%. The growth in the assay on OVCAR-5 ovarian is 77.5%; with OVCAR-4 ovarian, 53.1%; in the assay on SK-OV-3 ovarian, 82.4%; with IGROV1 ovarian, 59.3%; in the assay on OVCAR-3 ovarian it was 72.3%; in the assay with HS 578T breast it was 68.7%. In addition, the growth in the assay with NCI/ADR-RES ovarian is 59.5%.

On to `CC(C)[N+]1(C)C2CC[C@@H]1CC(OC(=O)C(CO)c1ccccc1)C2` (some centres undefined), for which the growth with EKVX NSCLC is 105%; with SN12C renal, 103%; in the assay with UO-31 renal, 90.7%; with TK-10 renal it was 107%; in the assay on ACHN renal, 105%; with CAKI-1 renal, 88.4%. For the same molecule, the growth is 92.4% in the assay with A498 renal; 92.3% in the assay with CCRF-CEM leukemia; 121% in the assay with MOLT-4 leukemia; 123% in the assay with SR leukemia; 101% in the assay with RPMI-8226 leukemia; 104% with OVCAR-8 ovarian. In addition, the growth was 108% in the assay with OVCAR-5 ovarian; 110% in the assay with OVCAR-4 ovarian; 116% in the assay on SK-OV-3 ovarian; 119% with IGROV1 ovarian; 125% in the assay with OVCAR-3 ovarian; 104% in the assay on HS 578T breast. Further, the growth in the assay with NCI/ADR-RES ovarian is 101%.

For `CCN1CC(CCN2CCOCC2)C(C(c2ccccc2)c2ccccc2)C1=O` (centres undefined), the growth was 97.8% in the assay on EKVX NSCLC; 98.4% with SN12C renal; 85.5% with UO-31 renal; 114% in the assay with TK-10 renal; 107% with ACHN renal; 91.5% with CAKI-1 renal. Besides, the growth is 79.5% with A498 renal; 96.4% with CCRF-CEM leukemia; 100% in the assay on MOLT-4 leukemia; 94% with SR leukemia; 113% in the assay on RPMI-8226 leukemia; 99.9% in the assay on OVCAR-8 ovarian. Further, the growth with OVCAR-5 ovarian was 110%; in the assay on OVCAR-4 ovarian, 113%; in the assay with SK-OV-3 ovarian, 115%; with IGROV1 ovarian, 127%; in the assay on OVCAR-3 ovarian, 112%; in the assay with HS 578T breast, 104%. Moreover, in the assay on NCI/ADR-RES ovarian, the growth is 98.8%.

In the case of `Cc1ccc(C2=NN(c3ccc(S(C)(=O)=O)cc3)C(=O)CC2)cc1`, the growth in the assay with SK-MEL-2 melanoma is 6.35% (active); in the assay with SN12C renal, 39.7%; in the assay with UO-31 renal, 41.1%; in the assay on TK-10 renal it was 67%; with ACHN renal, 54.5%; in the assay on CCRF-CEM leukemia, 14.9%. Besides, the growth in the assay with MOLT-4 leukemia was 20%; with SR leukemia, 4.47% (active); in the assay with OVCAR-8 ovarian, 31.8%; in the assay on OVCAR-5 ovarian, 53.1%; in the assay on OVCAR-4 ovarian it was 60.8%; with SK-OV-3 ovarian, 19.9%. The growth in the assay on IGROV1 ovarian was 59.2%; with OVCAR-3 ovarian it was -14.7% (active); with HS 578T breast, -1.17% (active); in the assay with NCI/ADR-RES ovarian, 6.72% (active).

With `Cc1cn(-c2cc(F)cc(NC(=O)c3ccc(C)c(Nc4nccc(-c5cccnc5)n4)c3)c2)cn1`, the growth in the assay with SK-MEL-2 melanoma is 64.4%; in the assay on SN12C renal, 20.9%; in the assay with TK-10 renal it was -36.3% (active); with ACHN renal it was -22.3% (active); in the assay on CCRF-CEM leukemia, 45.6%; with OVCAR-8 ovarian, 31.6%. Besides, the growth in the assay on OVCAR-5 ovarian is 45.2%; with OVCAR-4 ovarian, -41.7% (active); with SK-OV-3 ovarian, 2.64% (active); in the assay on OVCAR-3 ovarian it was -30.9% (active); in the assay on HS 578T breast, 38.5%; in the assay with NCI/ADR-RES ovarian, 59.9%.

Consider `CCc1cc(Cl)c(OC)c(C(=O)NCC2CCCN2CC)c1O` (centres undefined), for which the growth in the assay on EKVX NSCLC is 82.4%; with SN12C renal, 92.5%; in the assay with UO-31 renal, 61.4%; with TK-10 renal it was 104%; with ACHN renal, 88.5%; in the assay with CAKI-1 renal it was 72.2%. The growth with A498 renal is 70.1%; in the assay with CCRF-CEM leukemia, 96%; in the assay with MOLT-4 leukemia it was 88%; in the assay with SR leukemia it was 81.6%; in the assay with RPMI-8226 leukemia, 95.8%; in the assay on OVCAR-8 ovarian, 92.5%. Further, the growth in the assay with OVCAR-5 ovarian is 88.2%; in the assay on OVCAR-4 ovarian it was 86.5%; in the assay with SK-OV-3 ovarian, 79.9%; in the assay on IGROV1 ovarian, 98.4%; with OVCAR-3 ovarian, 100%; in the assay on HS 578T breast, 88.7%. Also, in the assay on NCI/ADR-RES ovarian, the growth is 94.2%.
